# Most compounds without a hit are left out; they make up all but 4% or so of the library.
# FBA Mtb inh: Mtb fructose-bisphosphate aldolase inhibition; actives 2.3% (n = 360,000); P9WQA3; purified M. tuberculosis FBA, fluorescence read-out; AID 588726; inhibition, % at 1 µM; in the data active = inhibition above about 27%;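 also: 0% = vehicle and 100% = reference inhibitor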
# Mtb UGM inh: inhibitors of M. tuberculosis UDP-galactopyranose mutase. P9WIQ1. purified UGM, fluorescence polarization probe displacement. inhibition, % at 10 µM. actives 0.06% (n = 320,000); in the data active = inhibition above about 10%, passing the limit was not always enough; inconclusive = no clear call, values can overlap the other calls
# Target sequence (P9WIQ1 whole entry, looked up): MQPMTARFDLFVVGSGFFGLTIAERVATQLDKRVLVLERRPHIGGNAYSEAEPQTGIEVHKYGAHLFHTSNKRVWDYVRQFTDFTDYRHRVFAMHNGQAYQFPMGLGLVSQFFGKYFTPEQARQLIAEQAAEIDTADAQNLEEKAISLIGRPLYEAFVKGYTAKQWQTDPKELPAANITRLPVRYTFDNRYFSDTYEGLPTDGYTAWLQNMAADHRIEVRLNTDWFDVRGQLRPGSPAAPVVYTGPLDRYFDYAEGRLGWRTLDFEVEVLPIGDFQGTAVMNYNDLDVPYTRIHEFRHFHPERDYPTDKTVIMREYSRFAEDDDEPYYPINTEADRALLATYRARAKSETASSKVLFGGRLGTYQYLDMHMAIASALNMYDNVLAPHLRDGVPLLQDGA
# Rv3671c inh: Rv3671c (M. tuberculosis) protease inhibition. P9WHR9. inhibition, % at 5.96 µM. actives 0.048% (n = 320,000). AID 2606; in the data active = inhibition above about 38%;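 also: extracellular domain of Rv3671c used as enzyme; 0% = enzyme with DMSO and 100% = no enzyme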
# RecA intein inh: inhibitors of M. tuberculosis RecA intein splicing; AID 2221; inhibition, % (test concentration not listed); cell-free RecA intein splicing, fluorescence; actives 0.75% (n = 290,000); P9WHJ3; in the data active = inhibition above about 30%; inconclusive = no clear call, values can overlap the other calls;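 also: 0% = vehicle wells and 100% = reference inhibitor control wells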
# Mtb bLac sens: beta-lactam sensitization of Mtb H37Rv; inhibition, % at 25 µM; M. tuberculosis H37Rv growth with meropenem, percent inhibition; AID 434955; actives 0.27% (n = 330,000);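 also: growth measured after seven days incubation then overnight dye step; 0% = bacteria only wells and 100% = bacteria with antibiotic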
# GDH-TPI counter-1: inhibits GDH-TPI coupling enzymes, artifact for Mtb FBA screen; GDH-TPI coupled enzyme counterscreen, NADH absorbance; AID 588335; inhibition, % at 4.8 µM; actives 1.2% (n = 360,000); in the data active = inhibition above about 30%;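 also: 0% = DMSO wells and 100% = wells lacking the enzyme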
# Mtb FBA inh conf: Mtb FBA inhibition, confirmed | actives 78% (n = 5,600) | shares compounds with FBA Mtb inh | purified M. tuberculosis FBA, fluorescence read-out | inhibition, % at 1 µM; in the data active = inhibition above about 27%;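 also: 0% = vehicle wells and 100% = reference inhibitor wells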
# GDH-TPI counter-2: inhibits GDH-TPI coupling enzymes, flagging Mtb FBA hits; GDH-TPI coupled enzyme counterscreen, fluorescence; shares compounds with FBA Mtb inh; inhibition, % at 1 µM; actives 81% (n = 5,600); in the data active = inhibition above about 10%
# GDH-TPI dose: inhibits GDH-TPI coupling enzymes in dose response. IC50, µM. actives 79% (n = 170). shares compounds with FBA Mtb inh. AID 652145. GDH-TPI coupled enzyme assay, fluorescence, artifact counterscreen
# * marks the source's active call; other numbers are inactive results; i = inactive; ? = inconclusive; nt = not tested or not shown; + = active, no number. Unless noted, no rule for the calls is given here.
SMILES,FBA Mtb inh,Mtb UGM inh,Rv3671c inh,RecA intein inh,Mtb bLac sens,GDH-TPI counter-1,Mtb FBA inh conf,GDH-TPI counter-2,others
COC(=O)CSc1nc2cc(OC)ccc2cc1C#N,8,-1,-4,5,49,7,nt,nt,
Cc1cc(C)c(NC(=O)C2CCN(c3cnccn3)CC2)c(C)c1,0,4,1,-1,9,-1,nt,nt,
Cc1cc(C)c(N)c(C(=O)O)c1,48*,-2,-3,-1,7,-9,+,+,
Cc1cc(C)c(C#N)c(N2CCCC(C(N)=O)C2)n1 (configuration not stated),57*,-1,2,-4,-6,-3,+,+,
COc1ccc(-c2csc(N)n2)cc1F,-3,-2,-2,2,95,-9,nt,nt,
CCCCc1cc(=O)oc2c(C)c(OCC(=O)N3CCC(C(=O)O)(c4ccccc4)CC3)ccc12,35*,8,2,0,3,17,182*,131*,
CC1=[N+]([O-])C(C)(C)CC(C)(C)c2ccccc21,2,0,-7,1,-9,12,nt,nt,
Cc1cccc(NC(=S)Nc2cccc(C)n2)n1,91*,0,-12,2,4,12,9,-3,
Cc1c(-c2ccnc3cc(C(=O)O)nn23)cnn1C,79*,-4,1,-13,-7,12,22,17*,
COC(=O)[C@H](Cc1ccc(O)cc1)NC(=O)Cn1cnc2c(NCc3ccccc3)ncnc21,2,nt,nt,nt,nt,7,nt,nt,
Cc1ccc2nc3c(cc(C(=O)NC4CCCCC4)c(=N)n3C3CCCCC3)c(=O)n2c1,71*,0,0,i,-4,-4,121*,85*,
COc1ccc(Cl)cc1C(=O)OCC(=O)N(CC(C)C)c1c(N)n(Cc2ccccc2)c(=O)[nH]c1=O,0,-1,3,3,-9,-1,nt,nt,
CCN1CCSc2ccc(C(=O)NCc3cccc(F)c3)cc21,49*,-1,6,-10,-11,4,+,162*,
CCN(CC)C(=O)c1cc2c(=O)n3cccc(C)c3nc2s1,69*,1,4,-15,2,12,148*,143*,
Cc1ccc(Cc2c(-c3ccc(Cl)cc3)nc3cc(C)c(Br)c(C)n23)cc1,2,nt,nt,nt,nt,nt,nt,nt,
CCOC(=O)c1c(C)nn(-c2ccc(NC(=O)/C=C/C(=O)O)cc2)c1C,0,0,1,7,-3,-2,nt,nt,
Cc1cc(=O)oc2cc(NC(=O)C(CCCN=C(N)N)NC(=O)OCc3ccccc3)ccc12 (configuration not stated),37*,2,nt,6,68,18,38*,23*,
CNC(=O)c1cccn(Cc2ccc(C(F)(F)F)cc2)c1=O,29*,1,-7,-2,-4,5,68*,43*,
CCCCN(CCCC)C(=O)c1cn(CC)c2cc(N3CCN(C)CC3)c(F)cc2c1=O,16,-2,8,-1,8,13,nt,nt,
Cc1ccc(C(=O)CSc2nnnn2C(C)C)c(C)c1,-3,-1,-3,4,-1,0,nt,nt,
O=c1[nH]c2cc3c(cc2cc1CN(CCc1ccccc1)C(=S)NCCCN1CCOCC1)OCCO3,15,nt,nt,nt,nt,16,nt,nt,
COCCCNC(=O)CSc1nc2c(sc(=S)n2-c2cc(Cl)ccc2OC)c(=O)[nH]1,-1,1,-3,0,-7,29,nt,nt,
O=C(O)c1ccc2nc(-c3ccccc3)c(-c3ccccc3)nc2c1,30*,-1,1,-1,-4,12,59*,34*,
O=C(NCc1ccccc1Br)c1cccc2c1C(=O)c1ccc(-c3ccc(OC(F)(F)F)cc3)cc1S2(=O)=O,3,4,-38,nt,4,2,nt,nt,
COc1cc(C#Cc2c(-c3ccccc3)n(C)c3ccccc23)cc(OC)c1,38*,1,-5,8,9,8,4,-4,
SMILES,FBA Mtb inh,Mtb UGM inh,Rv3671c inh,RecA intein inh,Mtb bLac sens,GDH-TPI counter-1,Mtb FBA inh conf,GDH-TPI counter-2,others
COc1cccc(CC(NC(C)=O)C(=O)NC2CCN(c3nc(C)cc(C)c3C#N)CC2)c1 (configuration not stated),29*,-1,-6,-2,0,-3,58*,52*,
O=c1[nH]c(=O)c2cc3ccccc3nc2[nH]1,75*,nt,nt,nt,nt,15,47*,45*,
N=c1c(S(=O)(=O)c2ccccc2)cc2c(=O)n3ccccc3nc2n1Cc1ccco1,64*,-2,-6,-378,-3,19,134*,97*,
CCOC(=O)C1CCCN(C(=O)c2ccc3nc(-c4ccccc4)c(-c4ccccc4)nc3c2)C1 (configuration not stated),36*,2,-2,12,8,29,4,6,
COc1ccc(-c2ccc(C(=O)NC3CCCCC3)c3occc23)c(C)c1,15,nt,nt,nt,nt,3,nt,nt,
Cc1cc(OCC(=O)N2CCC(C(=O)O)(c3ccccc3)CC2)c2c(C)cc(=O)oc2c1,10,1,-10,nt,3,2,nt,nt,
Cn1sccc1=O,2,-2,3,nt,73,-2,nt,nt,
CCCCn1nc2cc(C(=O)NCCc3cccs3)ccc2c1OCC,62*,-1,4,1,35,0,125*,103*,
O=[N+]([O-])c1ccc(/C=N/NC2=NS(=O)(=O)c3ccccc32)cc1,-4,0,8,nt,2,14,nt,nt,
O=C(O/N=C/c1ccc2c(c1)OCO2)c1ccccc1Cl,nt,-4,-1,3,99,nt,nt,nt,
CN1CCN(C2CN(Cc3cn(Cc4ccccc4F)nn3)S(=O)(=O)C2)CC1 (configuration not stated),1,nt,nt,nt,nt,nt,nt,nt,
Cc1cc(N2CCN(C)CC2)n2cc(-c3ccc(F)cc3)nc2n1,69*,3,4,0,13,17,41*,37*,
CCOc1ccc(-c2cc(C(=O)NCCCN3CCN(CC)CC3)c3ccccc3n2)cc1,46*,-1,-2,-2,-14,22,61*,48*,
Nc1ccc2c(c1)C(=O)N(CCCC(=O)O)C2=O,0,-1,-2,-18,-14,4,nt,nt,
O=C(NCc1cccnc1)c1ccc(-c2cc3ccccc3oc2=O)cc1,54*,0,2,0,1,16,3,1,
Cc1cc(-c2ccccc2)[nH]c(=O)c1C#N,69*,0,-1,-8,-1,27,67*,52*,

# Bioassay records as filed in PubChem BioAssay.
